Results reported in PubChem BioAssay (NCATS).
Results filed as inconclusive are left out. Entries that show only a call come without a potency. Values without a mark were called inactive. The source made the active and inactive calls. The call rests on the fitted dose curve; in most records, active means well fitted curve in the direction sought with a large enough effect; inconclusive means small, poorly fitted or top-dose-only effect, or another doubt; inactive means no such curve, though single readings can be large; an effect the other way counts as inactive or inconclusive.

What was measured:
[1] = target: Rap guanine nucleotide exchange factor 3 (Homo sapiens) (UniProt O95398); test: Confirmatory qHTS for antagonist of cAMP-regulated guanine nucleotide exchange factor 3 (EPAC1) (AID 1645880); conditions: EPAC1 Rap1B-BODIPY-GDP exchange, fluorescence; activity, negative = inhibition: at 115 µM (top of the series); further: nearly all actives have a fitted effect of over 55% in size; further: potency means the concentration at half of the fitted maximal effect
In short: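 Released BODIPY-GDP fluoresces less than Rap1-bound BODIPY-GDP; the signal is followed at 480/540 nm at 5-min intervals over 30 min, after 5 min at room temperature. Reactions contain 100 nM EPAC1, 250 nM RAP1B-BODIPY-GDP and 50 uM GDP; results are normalized to ATA and DMSO.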

[2] = target: Rap guanine nucleotide exchange factor 3 (Homo sapiens) (UniProt O95398); test: Confirmatory qHTS for agonist of cAMP-regulated guanine nucleotide exchange factor 3 (EPAC1) (AID 1645881); further: nearly all actives have a fitted effect of over 75% in size; further: potency means the concentration at half of the fitted maximal effect;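 on activation: EPAC1 catalysed release of BODIPY-GDP from Rap1B seen as fluorescence loss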
[3] = target: Rap guanine nucleotide exchange factor 4 (Homo sapiens) (UniProt Q8WZA2); test: Confirmatory qHTS for antagonist of cAMP-regulated guanine nucleotide exchange factor 4 (EPAC2) (AID 1645885); further: nearly all actives have a fitted effect of over 25% in size; further: potency means the concentration at half of the fitted maximal effect
[4] = target: Rap guanine nucleotide exchange factor 3 (Homo sapiens) (UniProt O95398); test: Counterscreen qHTS for antagonist of cAMP-regulated guanine nucleotide exchange factor 3 (EPAC1) (AID 1645888)
In short: (§1)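 Measured: fluorescence of BODIPY-GDP bound to Rap1B, which falls as exchange proceeds. Conditions include 50 uM competing GDP, 5 and 30 min reads, and a later cAMP challenge for antagonist detection.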

[5] = target: Rap guanine nucleotide exchange factor 3 (Homo sapiens) (UniProt O95398); test: Counterscreen qHTS for agonist of cAMP-regulated guanine nucleotide exchange factor 3 (EPAC1) (AID 1645889); further: nearly all actives have a fitted effect of over 40% in size; further: potency means the concentration at half of the fitted maximal effect
In short: as §1

Rap guanine nucleotide exchange factor 4 (Homo sapiens), sequence (Q8WZA2 whole entry, looked up): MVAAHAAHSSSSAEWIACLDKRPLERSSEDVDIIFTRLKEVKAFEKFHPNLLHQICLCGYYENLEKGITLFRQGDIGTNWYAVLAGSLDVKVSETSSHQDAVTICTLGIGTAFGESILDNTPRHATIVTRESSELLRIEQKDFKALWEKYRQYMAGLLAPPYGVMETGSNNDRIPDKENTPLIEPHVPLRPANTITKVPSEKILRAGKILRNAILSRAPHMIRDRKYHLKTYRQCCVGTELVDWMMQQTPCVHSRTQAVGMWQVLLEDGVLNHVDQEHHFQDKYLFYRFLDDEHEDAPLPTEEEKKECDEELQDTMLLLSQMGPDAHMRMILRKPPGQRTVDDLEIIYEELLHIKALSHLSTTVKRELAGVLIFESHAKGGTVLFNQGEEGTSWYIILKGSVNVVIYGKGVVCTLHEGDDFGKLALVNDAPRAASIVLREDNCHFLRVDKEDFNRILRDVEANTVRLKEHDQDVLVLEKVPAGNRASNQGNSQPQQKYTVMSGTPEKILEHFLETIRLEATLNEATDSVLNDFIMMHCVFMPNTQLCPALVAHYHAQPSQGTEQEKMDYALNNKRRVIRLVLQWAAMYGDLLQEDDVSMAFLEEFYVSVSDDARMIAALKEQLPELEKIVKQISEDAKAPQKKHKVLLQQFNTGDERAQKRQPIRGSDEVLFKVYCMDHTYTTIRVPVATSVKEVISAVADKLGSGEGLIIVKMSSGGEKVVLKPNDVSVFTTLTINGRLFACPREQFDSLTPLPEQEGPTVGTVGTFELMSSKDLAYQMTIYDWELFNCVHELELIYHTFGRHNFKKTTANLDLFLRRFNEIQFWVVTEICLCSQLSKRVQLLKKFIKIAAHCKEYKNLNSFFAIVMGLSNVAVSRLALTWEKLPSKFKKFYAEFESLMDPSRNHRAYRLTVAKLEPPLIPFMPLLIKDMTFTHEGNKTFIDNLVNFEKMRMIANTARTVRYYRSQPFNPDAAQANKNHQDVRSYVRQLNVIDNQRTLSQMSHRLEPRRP
Rap guanine nucleotide exchange factor 3 (Homo sapiens), sequence (O95398 whole entry, looked up): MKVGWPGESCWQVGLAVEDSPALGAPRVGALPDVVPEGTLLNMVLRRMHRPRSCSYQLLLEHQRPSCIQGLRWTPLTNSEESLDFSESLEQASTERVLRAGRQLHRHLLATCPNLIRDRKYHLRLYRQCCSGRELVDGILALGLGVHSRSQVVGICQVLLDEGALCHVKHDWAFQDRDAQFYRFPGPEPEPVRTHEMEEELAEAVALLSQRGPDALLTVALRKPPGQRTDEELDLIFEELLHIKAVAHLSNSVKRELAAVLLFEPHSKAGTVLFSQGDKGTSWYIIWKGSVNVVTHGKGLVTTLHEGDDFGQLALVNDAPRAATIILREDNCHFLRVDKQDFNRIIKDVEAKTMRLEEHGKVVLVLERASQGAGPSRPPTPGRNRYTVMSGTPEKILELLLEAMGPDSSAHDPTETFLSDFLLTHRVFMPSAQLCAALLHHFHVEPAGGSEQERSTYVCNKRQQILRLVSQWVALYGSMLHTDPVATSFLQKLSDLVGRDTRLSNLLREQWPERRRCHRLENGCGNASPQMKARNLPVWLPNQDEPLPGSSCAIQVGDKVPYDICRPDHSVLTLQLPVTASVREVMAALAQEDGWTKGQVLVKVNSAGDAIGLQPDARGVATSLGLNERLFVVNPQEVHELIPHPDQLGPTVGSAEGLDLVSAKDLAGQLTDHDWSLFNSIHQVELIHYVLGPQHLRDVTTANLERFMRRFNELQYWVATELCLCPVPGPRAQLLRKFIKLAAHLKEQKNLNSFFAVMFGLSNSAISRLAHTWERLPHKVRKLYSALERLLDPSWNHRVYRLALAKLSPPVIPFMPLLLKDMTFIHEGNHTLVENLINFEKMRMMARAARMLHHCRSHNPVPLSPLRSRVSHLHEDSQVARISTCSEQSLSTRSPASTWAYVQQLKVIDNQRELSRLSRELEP

SMILES	Potency [1]	Potency [2]	outcome [3]	Potency [3]	Potency [4]	activity change, negative = inhibition [4]	Potency [5]	activation [5]
Cc1ccc(-n2nc3c(=O)n(CCCC(=O)NCc4ccc(F)cc4)nc(C)c3c2C)cc1	inactive	inactive	inactive [at 12.7 µM]					
N#CC(C#N)=C1C=C2C=C(N3CCOCC3)CCC2CC1 (stereo not given)	inactive	44.7 µM (active)		37.9 µM (active)	inactive			
O=C(N/N=C\c1c(O)ccc2ccccc12)c1ccc(S(=O)(=O)N2CCCCC2)cc1	inactive	44.7 µM (active)		inactive		-15.1% [at 30.8 µM]		
COc1ccc(-c2nc3ccccc3n2Cc2ccccc2)cc1	inactive	inactive		inactive	inactive			
CCOc1ccc(-n2cnc3scc(-c4ccc(OC)c(OC)c4)c3c2=O)cc1	inactive	inactive		inactive	inactive			
COCCOC(=O)c1c(-c2ccccc2)c(-c2ccccc2)nn(C)c1=O	inactive	inactive		inactive	inactive			
CC(=O)c1cccc(NC2c3ccccc3C(=O)N2Cc2ccc3c(c2)OCO3)c1 (stereo not given)	inactive	inactive		inactive	inactive			
CC(=O)c1ccccc1NC(=O)COC(=O)CSCC(=O)Nc1cc(C)on1	inactive	inactive		inactive	inactive			
Cc1oc2cc(Br)c(O)c(Br)c2c1C(=O)c1ccccc1	inactive	inactive		inactive	inactive			
COc1cc2c(cc1NC(=O)C(C)Oc1ccc(Cl)cc1Cl)oc1ccccc12 (stereo not given)	inactive	inactive		inactive	inactive			
COc1ccc2c(c1)Cc1sc(NC(=O)c3cccc(C)c3)nc1-2	84.9 µM (active)	inactive		inactive	inactive			
COCc1ccccc1C1=CC(=O)C[C@H](c2ccc(F)cc2)C1	inactive	inactive		inactive	inactive			
Cc1ccc(CNC(=O)CN(c2cc(C)cc(C)c2)S(=O)(=O)c2c(C)[nH]c(=O)[nH]c2=O)cc1	inactive	inactive		inactive	inactive			
COc1ccccc1CN(C)CC(=O)Nc1ccc(Cl)cc1F	inactive	inactive		inactive	inactive			
Nc1ncnc2c1nc(Sc1ccc(Cl)cc1)n2[C@@H]1O[C@@H]2COP(=O)(O)O[C@H]2[C@H]1O	0.213 µM (active)	0.355 µM (active)		0.675 µM (active)	inactive			
O=C(Nc1ccccc1N1CCCCC1)C1=COCCO1	inactive	inactive		inactive	inactive			
CCOc1cc(CNc2ccc(O)cc2)ccc1OCc1ccc(Cl)cc1	84.9 µM (active)	inactive		inactive	inactive			
c1ccc(NN(Cc2ccccn2)c2ccccc2)cc1	inactive	inactive		inactive	inactive			
COc1ccc(C(NC(=O)c2cc(OC)ccc2OC)c2ccccc2)cc1 (stereo not given)	inactive	inactive		inactive	inactive			
O=C1/C(=C\c2cccnc2)Sc2ccccc21	inactive	inactive		inactive	inactive			
CCOc1ccc(NC(=O)CSc2nc(-c3cccc(Cl)c3)nc3c2Cc2c(CO)cnc(C)c2O3)cc1	inactive	inactive		inactive	inactive			
CCOc1cc(-c2ccc(OC(=O)c3ccc(OC)cc3)c(OC)c2)cc(=O)c2c(C)oc(C)c12	75.7 µM (active)	inactive		inactive	inactive			

SMILES	Potency [1]	Potency [2]	outcome [3]	Potency [3]	Potency [4]	activity change, negative = inhibition [4]	Potency [5]	activation [5]
Cc1cccc(CNC(=O)c2ccc(-c3nc(CS(=O)(=O)c4ccccc4)c(C)o3)cc2)c1	inactive	inactive		inactive	inactive			
Cc1onc(-c2ccc3c(c2)OCO3)c1-c1ccc2[nH]ccc2c1	inactive	inactive		inactive				
Cc1ccccc1SCC(=O)Nc1cc(C(F)(F)F)ccc1N1CCOCC1	inactive	inactive		2.39 µM (active)	inactive			
COc1cc(SC)ccc1C(=O)NC1CCCc2ccccc21 (stereo not given)	inactive	inactive		30.1 µM (active)	inactive			
Cc1cccc(Cn2c(-c3cccs3)nc3ccccc32)c1	inactive	inactive		inactive	inactive			
COc1cc(NC(=O)CCNC(=O)Cn2ccc3ccccc3c2=O)cc(OC)c1OC	inactive	inactive		inactive	inactive			
Cc1ccc(-c2noc(-c3nnn(CC(=O)Nc4cc(Cl)ccc4C)c3N)n2)cc1	inactive	inactive	inactive [at 12.7 µM]		inactive			
O=C1CCC(C(=O)Nc2ccccc2N2CCCC2)=NN1	inactive	inactive		inactive	inactive			
O=S(=O)(Nc1ccccc1N1CCCCC1)c1ccccc1	inactive	inactive		inactive	inactive			
Cc1cc(Br)cc(C=Nc2ccc(N3CCOCC3)cc2)c1O	inactive	inactive		inactive	inactive			
Cc1ccc(CNc2cc(C)nc3nc(-c4ccc(C)cc4)nn23)cc1	inactive	inactive		inactive	inactive			
CCCCN(CCC#N)c1ccc(/C=C/c2ccnc3ccccc23)cc1	inactive	inactive		inactive				
CCc1ccc(CNC(=O)Cn2nc(C)n3c(cc4cc(C)ccc43)c2=O)cc1	inactive	inactive	inactive [at 12.7 µM]		inactive			
COc1ccc(C(=O)c2oc3ccccc3c2NC(=O)c2cc(=O)c3ccc(C)cc3o2)cc1Cl	inactive	inactive	inactive [at 12.7 µM]		inactive			
COc1ccc(-n2c(O)c(/C=N/NS(=O)(=O)c3cc(C)ccc3C)c3ccccc3c2=O)cc1OC	inactive	inactive		33.8 µM (active)	inactive			
COc1ccc([N+](=O)[O-])cc1-c1nc2ccccc2nc1-c1ccccc1	inactive	inactive		0.0301 µM (active)	inactive			
O=C1CSC(c2ccc(Cl)cc2Cl)N1c1ccccn1 (stereo not given)	inactive	inactive		inactive	inactive			
OC(c1ccc2ccccc2n1)c1c(Cl)cccc1Cl (stereo not given)	inactive	inactive		inactive	inactive			
COc1cc(CN2C(=O)C(C)ON=C2c2ccccc2F)cc(OC)c1 (stereo not given)	inactive	inactive		inactive	inactive		inactive	
Cc1nnc(N2CCC(C(=O)NC3CCCCC3)CC2)c2nn(-c3ccccc3)c(C)c12	inactive	inactive		inactive	inactive		inactive	
Cc1ccc(C)c(NC(=O)N2CCN3CCCCC3C2)c1 (stereo not given)	inactive	inactive		inactive	inactive			
O=S(=O)(Nc1ccccc1N1CCCCC1)c1cccs1	inactive	inactive		19 µM (active)	inactive			

SMILES	Potency [1]	Potency [2]	outcome [3]	Potency [3]	Potency [4]	activity change, negative = inhibition [4]	Potency [5]	activation [5]
Cc1cccc(NC(=O)CC2C(=O)OCCN2Cc2ccccc2)c1 (stereo not given)	inactive	inactive		inactive	inactive		inactive	
COC(=O)c1c(NC(=O)c2ccc(S(=O)(=O)N3CCCCC3C)cc2)sc2c1CCN(C(C)C)C2 (stereo not given)	inactive	112 µM (active)		inactive	inactive			
CCOC(=O)Nc1ccccc1C(=O)Nc1cc(C)cc(C)c1	inactive	inactive		inactive	inactive		0.631 µM (active)	
O=c1onc(-c2ccccc2)n1-c1cc(Cl)cc(Cl)c1	inactive	inactive		inactive	inactive		inactive	
COc1ccc(Br)cc1CN(C)CC(=O)Nc1c(Cl)cccc1Cl	inactive	inactive		13.5 µM (active)	inactive			
Cc1cc2ccccn2c1C(=O)c1ccc(Cl)c([N+](=O)[O-])c1	inactive	inactive		inactive	inactive			
CC(=O)N1CCN(C(=O)c2[nH]c(C(F)(F)F)nc2-c2ccccc2)CC1	inactive	inactive		inactive	inactive			
O=C(NCc1ccccc1F)c1ccc(CN2CC(=O)N3CCCCC3C2=O)cc1 (stereo not given)	inactive	inactive		inactive	inactive			
CCN(C(=O)c1sc2cc(OC)ccc2c1Cl)c1ccccc1	inactive	inactive		inactive	inactive			
CC(NC(=O)c1ccc(Br)s1)c1ccncc1 (stereo not given)	inactive	inactive		inactive	inactive			
Cc1ccc(S(=O)c2ccc([N+](=O)[O-])c3nonc23)cc1 (stereo not given)	23.9 µM (active)	inactive		inactive	inactive			
OCCCCC#Cc1c(-c2ccsc2)sc2ccccc12	inactive	inactive		inactive	inactive			
CC(=O)C1=CCC(c2cccc(Cl)c2)N(S(=O)(=O)c2ccc(C)cc2)C1 (stereo not given)	inactive	inactive		inactive	inactive		inactive	
COC(=O)NCc1c(C)nn(-c2ccccc2)c1-n1cccc1	inactive	inactive		inactive	inactive		inactive	
COc1ccc(NC(=O)CN(C)C(=O)c2cn(-c3ccccc3)nc2-c2cccnc2)cc1	inactive	inactive		inactive	inactive			
COc1ccc(CCNC(=O)CCCn2c(SCC(N)=O)nc3cc4c(cc3c2=O)OCO4)cc1OC	inactive	inactive	inactive [at 12.7 µM]		inactive			
COc1cc(/C=N/NC(=O)c2cc(O)cc(O)c2)ccc1OC(=O)c1ccccc1	33.8 µM (active)	inactive		3.38 µM (active)	inactive			
COc1cccc(-c2nc(N3CCN(c4ccccc4)CC3)c3ccccc3n2)c1O	inactive	inactive		inactive	inactive			
C=CCN1C(=O)/C(=C/C=C2/N(CC)c3ccc(S(=O)(=O)N(C)C)cc3N2CC)SC1=S	inactive	inactive		inactive		-11.8% [at 30.8 µM]		14.5% [at 30.8 µM]
Cc1ccc(NC(=O)N2CC3CCCN3c3ccccc32)cc1Cl (stereo not given)	inactive	inactive		inactive	inactive			
CCn1c2ccccc2c2cc(NC(=O)c3ccc(=O)oc3)ccc21	inactive	112 µM (active)	inactive [at 12.7 µM]		inactive			
CC(=O)Nc1ccc(/C(C)=N/NC(=O)c2ccc(COc3ccccc3Cl)o2)cc1	inactive	inactive		inactive		0.248% [at 30.8 µM]		15.7% [at 30.8 µM]
